# Measurements from the supplement of paper PMC8728848.
# This is one part of a sample in which the strongest signals are shown more often than they occur.
# Legend:
# Assay in all cases: glycan array binding signal (z-score within array); higher = stronger binding
# Details in all cases: glycan notation: IUPAC condensed, linker removed
# [1] = molecular target: Fuc(a1-2)Gal(b1-3)GalNAc(a1-3)[Fuc(a1-2)]Gal(b1-4)GlcNAc
# How it was run: (§1)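 Arrays were curated from the Consortium for Functional Glycomics database, 3228 in total, and kept only where the protein sequence was available. Binding is expressed as a within-array Z-score. This score was averaged across arrays of the same protein sequence at different concentrations or buffers and across linkers, and negative values can be read as non-binding.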
# [2] = molecular target: Fuc(a1-2)Gal(b1-3)GlcNAc(b1-2)Man(a1-3)[Fuc(a1-2)Gal(b1-3)GlcNAc(b1-2)Man(a1-6)]Man(b1-4)GlcNAc(b1-4)[Fuc(a1-6)]GlcNAc
# How it was run: as §1
# [3] = molecular target: Fuc(a1-2)Gal(b1-3)[Fuc(a1-4)]GlcNAc(b1-2)Man(a1-3)[Fuc(a1-2)Gal(b1-3)[Fuc(a1-4)]GlcNAc(b1-2)Man(a1-3)]Man(b1-4)GlcNAc(b1-4)GlcNAc
# How it was run: as §1
# [4] = molecular target: Fuc(a1-2)Gal(b1-3)[Fuc(a1-4)]GlcNAc(b1-2)Man(a1-3)[Fuc(a1-2)Gal(b1-3)[Fuc(a1-4)]GlcNAc(b1-2)Man(a1-6)]Man(b1-4)GlcNAc(b1-4)[Fuc(a1-6)]GlcNAc(b1-4)[Fuc(a1-6)]GlcNAc
# How it was run: as §1
# [5] = molecular target: Fuc(a1-2)Gal(b1-4)Glc
# How it was run: as §1
# [6] = molecular target: Fuc(a1-2)Gal(b1-4)GlcNAc(b1-3)GalNAc
# How it was run: as §1
# [7] = molecular target: Fuc(a1-2)Gal(b1-4)GlcNAc(b1-6)GalNAc
# How it was run: as §1
# [8] = molecular target: Fuc(a1-2)[GalNAc(a1-3)]Gal(b1-3)GlcNAc(b1-3)GalNAc
# How it was run: as §1
# [9] = molecular target: Fuc(a1-2)[GalNAc(a1-3)]Gal(b1-4)GlcNAc(b1-2)Man(a1-3)[Fuc(a1-2)[GalNAc(a1-3)]Gal(b1-4)GlcNAc(b1-2)Man(a1-6)]Man(b1-4)GlcNAc(b1-4)GlcNAc
# How it was run: as §1
# [10] = molecular target: Fuc(a1-2)[GalNAc(a1-3)]Gal(b1-4)[Fuc(a1-3)]GlcNAc(b1-3)GalNAc
# How it was run: as §1
# [11] = molecular target: Fuc(a1-2)[GalNAc(a1-4)]Gal(b1-4)GlcNAc
# How it was run: as §1
# [12] = molecular target: Fuc(a1-3)[Gal(b1-4)]GlcNAc(b1-2)Man
# How it was run: as §1
# [13] = molecular target: Gal(a1-3)[Gal(a1-4)]Gal(b1-4)GlcNAc
# How it was run: as §1
# [14] = molecular target: Gal(a1-4)Gal(b1-4)GlcNAc
# How it was run: as §1
# [15] = molecular target: Gal(a1-6)Glc
# How it was run: as §1
# [16] = molecular target: Gal(b1-3)GalNAc(a1-3)[Fuc(a1-2)]Gal(b1-4)GlcNAc
# How it was run: as §1
# [17] = molecular target: Gal(b1-3)GlcNAc(b1-2)Man(a1-3)[Gal(b1-3)GlcNAc(b1-2)Man(a1-6)]Man(b1-4)GlcNAc(b1-4)GlcNAc
# How it was run: as §1
# [18] = molecular target: Gal(b1-3)GlcNAc(b1-3)Gal(b1-4)GlcNAc(b1-2)[Gal(b1-3)GlcNAc(b1-3)Gal(b1-4)GlcNAc(b1-6)]Man(a1-6)[Gal(b1-3)GlcNAc(b1-3)Gal(b1-4)GlcNAc(b1-2)Man(a1-3)]Man(b1-4)GlcNAc(b1-4)[Fuc(a1-6)]GlcNAc
# How it was run: as §1
# [19] = molecular target: Gal(b1-3)GlcNAc6S
# How it was run: as §1
# [20] = molecular target: Gal(b1-3)[Fuc(a1-4)]GlcNAc(b1-6)GalNAc
# How it was run: as §1
# [21] = molecular target: Gal(b1-4)GlcNAc(b1-2)Man(a1-6)[Man(a1-3)]Man(b1-4)GlcNAc(b1-4)GlcNAc
# How it was run: as §1
# [22] = molecular target: Gal(b1-4)GlcNAc(b1-3)Gal(b1-4)GlcNAc
# How it was run: as §1
# [23] = molecular target: Gal(b1-4)GlcNAc(b1-3)Gal(b1-4)GlcNAc(b1-2)Man(a1-3)[Gal(b1-4)GlcNAc(b1-3)Gal(b1-4)GlcNAc(b1-2)Man(a1-6)]Man(b1-4)GlcNAc(b1-4)[Fuc(a1-6)]GlcNAc
# How it was run: as §1
# [24] = molecular target: Gal(b1-4)GlcNAc(b1-3)Gal(b1-4)GlcNAc(b1-3)Gal(b1-4)GlcNAc(b1-2)[Gal(b1-4)GlcNAc(b1-3)Gal(b1-4)GlcNAc(b1-3)Gal(b1-4)GlcNAc(b1-6)]Man(a1-6)[Gal(b1-4)GlcNAc(b1-3)Gal(b1-4)GlcNAc(b1-3)Gal(b1-4)GlcNAc(b1-2)Man(a1-3)]Man(b1-4)GlcNAc(b1-4)[Fuc(a1-6)]GlcNAc
# How it was run: as §1
# [25] = molecular target: Gal(b1-4)GlcNAc(b1-3)Gal(b1-4)GlcNAc(b1-3)Gal(b1-4)GlcNAc(b1-3)Gal(b1-4)GlcNAc(b1-2)Man(a1-3)[Gal(b1-4)GlcNAc(b1-3)Gal(b1-4)GlcNAc(b1-3)Gal(b1-4)GlcNAc(b1-3)Gal(b1-4)GlcNAc(b1-2)Man(a1-6)]Man(b1-4)GlcNAc(b1-4)GlcNAc
# How it was run: as §1
# [26] = molecular target: Gal(b1-4)GlcNAc(b1-3)Gal(b1-4)GlcNAc(b1-3)Gal(b1-4)GlcNAc(b1-3)Gal(b1-4)GlcNAc(b1-3)Gal(b1-4)GlcNAc(b1-3)Gal(b1-4)GlcNAc(b1-2)Man(a1-3)[Gal(b1-4)GlcNAc(b1-3)Gal(b1-4)GlcNAc(b1-3)Gal(b1-4)GlcNAc(b1-3)Gal(b1-4)GlcNAc(b1-3)Gal(b1-4)GlcNAc(b1-3)Gal(b1-4)GlcNAc(b1-2)Man(a1-6)]Man(b1-4)GlcNAc(b1-4)GlcNAc
# How it was run: as §1
# [27] = molecular target: Gal3S(b1-4)[Fuc(a1-3)]Glc6S
# How it was run: as §1
# [28] = molecular target: Gal3S6S(b1-4)GlcNAc
# How it was run: as §1
# [29] = molecular target: Gal6S(b1-4)GlcNAc6S
# How it was run: as §1
# [30] = molecular target: GlcNAc(a1-4)Gal(b1-4)GlcNAc(b1-3)Gal(b1-4)GlcNAc
# How it was run: as §1
# [31] = molecular target: GlcNAc(b1-2)Man(a1-3)[GlcNAc(b1-4)][GlcNAc(b1-2)Man(a1-6)]Man(b1-4)GlcNAc(b1-4)[Fuc(a1-6)]GlcNAc
# How it was run: as §1
# [32] = molecular target: GlcNAc(b1-3)Gal(b1-4)GlcNAc(b1-3)Gal(b1-4)GlcNAc(b1-3)Gal(b1-4)GlcNAc(b1-3)Gal(b1-4)GlcNAc(b1-2)Man(a1-3)[GlcNAc(b1-3)Gal(b1-4)GlcNAc(b1-3)Gal(b1-4)GlcNAc(b1-3)Gal(b1-4)GlcNAc(b1-3)Gal(b1-4)GlcNAc(b1-2)Man(a1-6)]Man(b1-4)GlcNAc(b1-4)GlcNAc
# How it was run: as §1
# [33] = molecular target: GlcNAc(b1-4)GlcNAc(b1-4)GlcNAc(b1-4)GlcNAc(b1-4)GlcNAc
# How it was run: as §1
# [34] = molecular target: Kdn(a2-3)Gal(b1-3)GalNAc
# How it was run: as §1
# [35] = molecular target: Neu5Ac(a2-3)Gal(b1-4)GlcNAc(b1-2)[Neu5Ac(a2-3)Gal(b1-4)GlcNAc(b1-4)]Man(a1-3)[GlcNAc(b1-4)][Neu5Ac(a2-3)Gal(b1-4)GlcNAc(b1-4)Man(a1-6)]Man(b1-4)GlcNAc(b1-4)GlcNAc
# How it was run: as §1
# [36] = molecular target: Neu5Ac(a2-3)Gal(b1-4)GlcNAc(b1-3)Gal(b1-4)GlcNAc(b1-2)Man(a1-3)[Neu5Ac(a2-3)Gal(b1-4)GlcNAc(b1-3)Gal(b1-4)GlcNAc(b1-2)Man(a1-6)]Man(b1-4)GlcNAc(b1-4)GlcNAc
# How it was run: as §1
# [37] = molecular target: Neu5Ac(a2-3)Gal(b1-4)GlcNAc(b1-6)[Neu5Ac(a2-3)Gal(b1-3)]GalNAc
# How it was run: as §1
# [38] = molecular target: Neu5Ac(a2-3)Gal(b1-4)[Fuc(a1-3)]GlcNAc6S
# How it was run: as §1
# [39] = molecular target: Neu5Ac(a2-3)[GalNAc(b1-4)]Gal(b1-4)GlcNAc
# How it was run: as §1
# [40] = molecular target: Neu5Ac(a2-6)Gal(b1-4)GlcNAc(b1-2)Man(a1-6)[Man(a1-3)]Man(b1-4)GlcNAc(b1-4)GlcNAc
# How it was run: as §1
# [41] = molecular target: Neu5Ac(a2-6)Gal(b1-4)GlcNAc(b1-3)GalNAc
# How it was run: as §1
# [42] = molecular target: Neu5Ac(a2-6)Gal(b1-4)GlcNAc(b1-3)[Neu5Ac(a2-6)Gal(b1-4)GlcNAc(b1-6)]GalNAc
# How it was run: as §1
# [43] = molecular target: Neu5Ac(a2-6)GalNAc(b1-4)GlcNAc6S
# How it was run: as §1
# [44] = molecular target: Neu5Ac(a2-8)Neu5Ac(a2-3)Gal(b1-4)GlcNAc
# How it was run: as §1
# [45] = molecular target: Neu5Ac(a2-8)Neu5Ac(a2-8)Neu5Ac
# How it was run: as §1
binder,measurement,setting,value
PX14367B-bvu-516-23-516 (Bacteroides vulgatus) (protein) LDTIPTTYVDAGSVFGKTGDAEKVLNGGWNYLMETFNSYANPGYGAMLRANDAMGSDVVLNSKYGFRTHNEFSAIYGKGGTNTLSWLLAYRVINDCNGVLDNIDAAEGTQADRNRIKGQALALRGFLYLHLASCYSFAIDKDPDAVCAPIYTQSTDETIAAEGKPASSVSEVYAQSINDLEEALELIPETYVRDAKHKIDNEVVLGILSRACLYARQWEKAKTYSDKLLAKDNYLMTESEYKAGFNSVDNKEWIWGHAQTNDQSNASYQFHYLDTTTKGSYYYSFNVDPYFRDLFEDGDYRKEMLFWATDPGADVESAAYVWMRNSKFRFRDIENQLGDIVLMRVAEIYLINAEAKAHLNDPDAINKLNDLKTARGAKTIHTNLSQQDLLETIWLERRKELWGEGFSLIDIIRNQQTVVRNAYPEGPIDYIYTDENGQTHTLKKKTQGHRFFNFPDKSAFCPNSKYYLYRITDSEELANKNLYKDHPKLSIYTK,glycan array binding signal (z-score),[1],-0.284
same,glycan array binding signal (z-score),[2],-0.028
same,glycan array binding signal (z-score),[3],-0.201
same,glycan array binding signal (z-score),[4],-0.237
same,glycan array binding signal (z-score),[5],-0.35
same,glycan array binding signal (z-score),[6],-0.282
same,glycan array binding signal (z-score),[7],-0.204
same,glycan array binding signal (z-score),[8],-0.26
same,glycan array binding signal (z-score),[9],7.56
same,glycan array binding signal (z-score),[10],0.034
same,glycan array binding signal (z-score),[11],4.75
same,glycan array binding signal (z-score),[12],-0.331
same,glycan array binding signal (z-score),[13],5.23
same,glycan array binding signal (z-score),[14],-0.328
same,glycan array binding signal (z-score),[15],-0.252
same,glycan array binding signal (z-score),[16],-0.361
same,glycan array binding signal (z-score),[17],7.76
same,glycan array binding signal (z-score),[18],4.21
same,glycan array binding signal (z-score),[19],-0.243
same,glycan array binding signal (z-score),[20],4.48
same,glycan array binding signal (z-score),[21],4.25
same,glycan array binding signal (z-score),[22],-0.337
same,glycan array binding signal (z-score),[23],0.011
same,glycan array binding signal (z-score),[24],7.91
same,glycan array binding signal (z-score),[25],0.812
same,glycan array binding signal (z-score),[26],7.87
same,glycan array binding signal (z-score),[27],2.87
same,glycan array binding signal (z-score),[28],-0.262
same,glycan array binding signal (z-score),[29],6.08
same,glycan array binding signal (z-score),[30],-0.2
same,glycan array binding signal (z-score),[31],-0.049
same,glycan array binding signal (z-score),[32],-0.276
same,glycan array binding signal (z-score),[33],-0.245
same,glycan array binding signal (z-score),[34],-0.198
same,glycan array binding signal (z-score),[35],-0.262
same,glycan array binding signal (z-score),[36],-0.164
same,glycan array binding signal (z-score),[37],-0.354
same,glycan array binding signal (z-score),[38],-0.354
same,glycan array binding signal (z-score),[39],-0.356
same,glycan array binding signal (z-score),[40],4.55
same,glycan array binding signal (z-score),[41],-0.386
same,glycan array binding signal (z-score),[42],0.372
same,glycan array binding signal (z-score),[43],-0.208
same,glycan array binding signal (z-score),[44],-0.353
same,glycan array binding signal (z-score),[45],-0.342
